According to PubChem BioAssay (NCATS):
Records with an inconclusive call do not appear. Calls of active or inactive are those of the source. Unless noted, calls come from the whole dose curve; as a rule, active = well fitted curve in the direction sought with a large enough effect; inconclusive = small, poorly fitted or top-dose-only effect, or another doubt; inactive = no such curve, though single readings can be large; an effect the other way counts as inactive or inconclusive.

Assays:
[1] = target: Mitogen-activated protein kinase 10 (Mus musculus) (UniProt Q61831); experiment: JNK3 AlphaScreen Assay (AID 530; active = well fitted curve in either direction with a large enough effect, not every such curve was filed as active;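 note: kinase came from lysate of stimulated human HepG2 cells; signal reports phosphorylation of biotinylated GST-cJun 1-79 at Ser73 with 10 µM ATP; % is set by controls: 0 for no effect and ±100 for the full control effect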); conditions: JNK3 lysate, c-Jun phosphorylation; series mostly up to 25.6 µM
Summary of the method: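 Kinase buffer: 20 mM Tris-HCl pH 7.6, 10 mM MgCl2, 1 mM DTT, 0.1 mM Na3VO4, 0.01% Tween-20; ATP 10 uM. Substrate biotin-GST-cJun(1-79), enzyme from activated HepG2 lysates. Detection by Ser73 phospho-antibody AlphaScreen.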

[2] = Cell Viability - N2a (AID 540); conditions: N2a mouse neuroblastoma cell viability; activity change, negative = cytotoxicity: at 92.2 µM (top of the series); note: nearly all actives have a fitted effect of over 45% in size; note: potency is the fitted concentration of half-maximal effect;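 for activity change, negative = cytotoxicity: plate controls were DMSO alone for no effect and tamoxifen control for full effect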
Summary of the method: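 N2a mouse neuroblastoma, 1500 cells/well, 5 hr settle; compound 40 hr, 37 °C; CellTiter-Glo 20 min RT; luminescence; Hill-fit AC50.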

[3] = Cell Viability - HUV-EC-C (AID 542); conditions: HUV-EC-C endothelial cell viability, qHTS; series mostly up to 92.2 µM; note: nearly all actives have a fitted effect of over 35% in size; note: potency is the fitted concentration of half-maximal effect; for activity change, negative = cytotoxicity: % is set by controls: 0 for no effect and ±100 for the full control effect
Summary of the method: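 Luminescent ATP read-out (CellTiter-Glo, 20 min room temperature) after 40 hr compound treatment of HUV-EC-C cells at 37 °C. Concentration-response data fitted with the standard Hill equation to give AC50; tamoxifen and doxorubicin served as positive controls.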

[4] = Cell Viability - H-4-II-E (AID 543); conditions: H-4-II-E rat hepatoma viability; series mostly up to 92.2 µM; note: nearly all actives have a fitted effect of over 35% in size; note: potency is the fitted concentration of half-maximal effect
Summary of the method: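 qHTS, rat hepatoma H-4-II-E, 1500 cells/well; 40 hr compound exposure, 37 °C; CellTiter-Glo ATP luminescence after 20 min RT; AC50 by standard Hill fit.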

[5] = Cell Viability - Renal Proximal Tubule (AID 545); conditions: renal proximal tubule cells viability, primary cells of rat origin; activity change, negative = cytotoxicity: at 91.7 µM (top of the series); note: nearly all actives have a fitted effect of over 40% in size; note: potency is the fitted concentration of half-maximal effect
Summary of the method: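 In this qHTS format, normal rat kidney-derived proximal tubule cells in complete culture medium receive compound titrations, then sit 40 hours at 37 °C before luciferase-based ATP quantitation; potency is reported as AC50 from concentration-response curves.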

[6] = Cell Viability - Mesenchymal (AID 546); conditions: mesenchymal cells viability, qHTS; activity change, negative = cytotoxicity: at 91.7 µM (top of the series);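 note: cells exposed to compound for 40 hours before reading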
Summary of the method: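 CellTiter-Glo luminescence (intracellular ATP, 20 min room temperature) after 40 hr compound exposure at 37 °C of 1000 glomerulus-derived human kidney mesenchymal cells/well; AC50 values obtained by fitting qHTS concentration-response data to the Hill equation.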

[7] = Cellular Toxicity (caspase-3) HepG2 (AID 654); conditions: HepG2 caspase-3 activation, luminescence; series mostly up to 92.2 µM; note: potency is the fitted concentration of half-maximal effect;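 for caspase-3 activation: cells exposed to compound for 16 hours before reading; 0% = DMSO alone and 100% = caspase signal from 100 µM tamoxifen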
Summary of the method: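 Luminescent Caspase-Glo 3/7 readout after 16 hr compound exposure of human hepatocellular carcinoma HepG2 cells at 37 °C; qHTS concentration-response, normalized DMSO = 0%, 100 uM tamoxifen = 100%; AC50 by standard Hill equation.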

[8] = Cellular Toxicity (caspase-3) Jurkat (AID 655); conditions: Jurkat caspase-3 activation, luminescence; series mostly up to 92.2 µM;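 note: cells exposed to compound for 16 h at 37 °C before reading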; note: potency is the fitted concentration of half-maximal effect
Summary of the method: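 qHTS in human Jurkat T-cell leukemia line: 16 hr compound treatment at 37 °C, caspase-3/7 activity measured by Caspase-Glo luminescence. AC50 derived from Hill equation.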

[9] = Cellular Toxicity (caspase-3) HUV-EC-C (AID 656); conditions: HUV-EC-C cells, caspase-3 activation (apoptosis), vehicle = 0, 100 µM tamoxifen = 100%; series mostly up to 92.2 µM
Summary of the method: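 Concentration-dependent caspase 3/7 induction was assessed in HUV-EC-C cells exposed for 16 hours. Data scaled between DMSO and tamoxifen (100 uM) controls.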

[10] = Cellular Toxicity (caspase-3) SHSY5Y (AID 657); conditions: SH-SY5Y caspase-3 activation; series mostly up to 91.7 µM;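 note: cells exposed to compound for 16 hours at 37 °C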; note: potency is the fitted concentration of half-maximal effect
Summary of the method: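 Readout: caspase-cleaved peptide-aminoluciferin substrate driving luciferase light in SH-SY5Y neuroblastoma cells after 16 h treatment. Response normalized to DMSO and 10 uM staurosporine controls.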

[11] = Cellular Toxicity (caspase-3) BJ (AID 658); conditions: BJ fibroblasts, luminescence, normalized: DMSO 0%, staurosporine 100%; series mostly up to 91.7 µM;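 note: 0% = DMSO basal and 100% = 10 µM staurosporine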
Summary of the method: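 Caspase-Glo 3/7 luminescence, read 1 hr after reagent at room temperature, in normal BJ fibroblasts exposed 16 hours at 37 °C. AC50 values from Hill-equation concentration-response, scaled between DMSO basal and 10 uM staurosporine as 100%.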

[12] = Cellular Toxicity (caspase-3) MRC-5 (AID 659); conditions: MRC-5 cells, luminescence; Potency: caspase-3 activation; series mostly up to 91.7 µM; note: potency is the fitted concentration of half-maximal effect;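 for caspase-3 activation: 0% = DMSO basal and 100% = 10 µM staurosporine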
Summary of the method: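 Luminescent Caspase-Glo 3/7 read-out (1 h, room temperature) after a 16 h, 37 °C compound exposure of MRC-5 lung fibroblasts at 1500 cells/well. Concentration-response AC50 from Hill equation; 0% DMSO, 100% 10 uM staurosporine.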

[13] = Cellular Toxicity (caspase-3) Mesangial (AID 660); conditions: mesangial cells, normalized: DMSO 0%, 100 µM tamoxifen 100%; series mostly up to 91.7 µM;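 note: combined caspase 3 and 7 activity read by Caspase-Glo luminescence; cells exposed to compound for 16 h before the caspase read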
Summary of the method: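 Luminescent Caspase-Glo 3/7 readout (aminoluciferin substrate cleavage, 20 min RT) after 16 h compound exposure at 37 °C of normal human mesangial cells. Signal increase normalized between DMSO basal and 100 uM tamoxifen; Hill-equation AC50.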

[14] = Cellular Toxicity (caspase-3) SK-N-SH (AID 661); conditions: SK-N-SH caspase-3 activation, qHTS; series mostly up to 91.7 µM; note: potency is the fitted concentration of half-maximal effect;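 for caspase-3 activation: 0% = DMSO basal and 100% = 10 µM staurosporine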
Summary of the method: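 Luminescent Caspase-Glo 3/7 read-out after 16 hr compound exposure of SK-N-SH neuroblastoma cells at 37 °C. Signal increase normalized to DMSO (basal) and 10 uM staurosporine (100%); AC50 from Hill equation fits of qHTS concentration-response data.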

[15] = Cellular Toxicity (caspase-3) H-4-II-E (AID 663); conditions: H-4-II-E rat hepatoma; Potency: caspase-3 activation; series mostly up to 92.2 µM; note: potency is the fitted concentration of half-maximal effect;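 for caspase-3 activation: cells exposed to compound for 16 hr before readout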
Summary of the method: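 Caspase 3/7 activation measured by luminescent aminoluciferin substrate cleavage after 16 hr compound treatment of H-4-II-E cells in complete medium. Increase normalized between DMSO (basal) and 100 uM tamoxifen (100%); Hill-equation AC50 from concentration-response.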

[16] = target: Glucocorticoid receptor (Homo sapiens) (UniProt P04150); experiment: GR-GFP Redistribution (AID 450;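 active = compounds whose dose series gives a full or clear partial fitted curve of increased nuclear translocation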; note: potency is the fitted concentration of half-maximal effect); conditions: U2OS GR-GFP nuclear translocation, laser cytometry, 2 h
Chain of Glucocorticoid receptor (Homo sapiens) (P04150 whole entry, looked up): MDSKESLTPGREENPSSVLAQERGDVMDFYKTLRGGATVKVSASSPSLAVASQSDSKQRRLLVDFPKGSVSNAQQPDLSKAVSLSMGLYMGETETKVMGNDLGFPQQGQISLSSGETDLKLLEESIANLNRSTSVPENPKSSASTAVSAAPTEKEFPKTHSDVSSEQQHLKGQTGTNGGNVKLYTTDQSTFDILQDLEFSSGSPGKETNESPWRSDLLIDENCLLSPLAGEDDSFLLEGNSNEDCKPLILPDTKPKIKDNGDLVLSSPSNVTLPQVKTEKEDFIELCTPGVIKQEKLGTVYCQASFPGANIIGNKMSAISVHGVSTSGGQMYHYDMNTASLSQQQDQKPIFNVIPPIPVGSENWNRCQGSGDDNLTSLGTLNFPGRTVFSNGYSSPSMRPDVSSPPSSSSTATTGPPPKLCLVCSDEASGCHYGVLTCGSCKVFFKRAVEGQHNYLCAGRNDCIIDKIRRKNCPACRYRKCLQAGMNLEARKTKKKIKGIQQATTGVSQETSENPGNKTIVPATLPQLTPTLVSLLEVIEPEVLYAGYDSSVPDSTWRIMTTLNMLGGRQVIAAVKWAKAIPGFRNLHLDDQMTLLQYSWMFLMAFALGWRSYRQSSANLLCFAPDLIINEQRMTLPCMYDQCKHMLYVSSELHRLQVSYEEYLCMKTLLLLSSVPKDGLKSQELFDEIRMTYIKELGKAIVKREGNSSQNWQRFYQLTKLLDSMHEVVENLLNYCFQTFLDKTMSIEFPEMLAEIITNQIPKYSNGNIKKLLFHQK

[17] = Cell Viability - NIH 3T3 (AID 541); conditions: NIH 3T3 cell viability, qHTS; activity change, negative = cytotoxicity: at 92.2 µM (top of the series); note: nearly all actives have a fitted effect of over 25% in size; note: potency is the fitted concentration of half-maximal effect;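 for activity change, negative = cytotoxicity: plate controls were DMSO alone for no effect and tamoxifen positive control for full effect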
Summary of the method: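 qHTS format; 40 hr compound exposure, 37 °C; CellTiter-Glo luminescence (cellular ATP) read-out after 20 min at RT. Decrease in ATP = cytotoxicity; AC50 from standard Hill fit.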

[18] = Cell Viability - SH-SY5Y (AID 544); conditions: SH-SY5Y neuroblastoma cell viability; viability change, negative = cytotoxic: at 92.2 µM (top of the series); note: nearly all actives have a fitted effect of over 55% in size; note: potency is the fitted concentration of half-maximal effect
Summary of the method: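 SH-SY5Y, 1500 cells/well, 5 hr pre-incubation 37 °C; cpd 40 hr 37 °C; CellTiter-Glo 20 min RT; luminescence (ATP) read. qHTS concentration-response, Hill fit → AC50. Tamoxifen, doxorubicin as positive controls.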

[19] = target: 3',5'-cyclic-AMP phosphodiesterase 4B (Homo sapiens) (UniProt Q07343); experiment: qHTS Assay for Inhibitors of PDE-IV (AID 607; active = well fitted activation curve with a large enough effect in the main read-out, with a control signal flat, not every such curve was filed as active; note: % of control where 0% means no effect); conditions: HEK293 ACTOne CNG channel cells, membrane potential fluorescence; series mostly up to 22.9 µM
Chain of 3',5'-cyclic-AMP phosphodiesterase 4B (Homo sapiens) (Q07343 whole entry, looked up): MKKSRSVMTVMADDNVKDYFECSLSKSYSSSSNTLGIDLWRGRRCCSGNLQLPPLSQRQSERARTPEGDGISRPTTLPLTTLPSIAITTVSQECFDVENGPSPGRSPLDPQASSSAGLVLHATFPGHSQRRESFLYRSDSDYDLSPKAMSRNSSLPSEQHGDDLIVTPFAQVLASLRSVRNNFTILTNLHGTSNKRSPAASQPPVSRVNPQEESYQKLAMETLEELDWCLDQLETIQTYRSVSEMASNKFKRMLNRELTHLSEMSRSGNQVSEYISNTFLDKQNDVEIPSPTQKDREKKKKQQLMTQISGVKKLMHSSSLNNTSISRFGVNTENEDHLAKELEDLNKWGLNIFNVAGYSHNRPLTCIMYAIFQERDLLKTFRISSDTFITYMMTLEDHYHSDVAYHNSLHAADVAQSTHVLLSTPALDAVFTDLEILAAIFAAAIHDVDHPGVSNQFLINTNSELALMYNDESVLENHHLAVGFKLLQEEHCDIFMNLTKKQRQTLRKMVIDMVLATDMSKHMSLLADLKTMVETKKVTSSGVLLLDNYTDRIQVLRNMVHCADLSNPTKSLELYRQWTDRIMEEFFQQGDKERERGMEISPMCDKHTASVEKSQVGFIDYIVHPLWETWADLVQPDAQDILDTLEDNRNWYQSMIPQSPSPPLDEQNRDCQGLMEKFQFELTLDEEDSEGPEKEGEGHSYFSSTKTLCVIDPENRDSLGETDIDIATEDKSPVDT
Summary of the method: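 Live HEK293 cells with a modified cyclic nucleotide-gated (CNG) channel report intracellular cAMP via membrane-potential dye fluorescence (ex 535/em 590 nm). Endogenous PDE-IV was targeted. Compounds were tested at up to 22.9 uM final; RO 20-1724 100 uM served as control.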

CN(C)/N=N/c1nc[nH]c1C(N)=O
active: Potency [4] 25.1 µM
inactive: outcome [1] | Potency [2] | Potency [3] | activity change, negative = cytotoxicity [5] -19.1% | activity change, negative = cytotoxicity [6] -2.47% | Potency [7] | Potency [8] | outcome [9] | Potency [10] | outcome [11] | Potency [12] | outcome [13] | Potency [14] | Potency [15]

COc1cccc2c1C(=O)c1c(O)c3c(c(O)c1C2=O)C[C@@](O)(C(=O)CO)C[C@@H]3O[C@H]1C[C@H](N)[C@H](O)[C@H](C)O1
active: Potency [2] 0.398 µM | Potency [17] 0.0794 µM | Potency [4] 25.1 µM | Potency [18] 0.0126 µM | Potency [5] 15.8 µM | Potency [8] 0.02 µM | Potency [10] 0.0158 µM | Potency [14] 0.251 µM | Potency [15] 31.6 µM
inactive: Potency [16] > 20.6 µM | outcome [1] | outcome [9] | outcome [11] | Potency [12] | outcome [13]

CC(=O)O[C@]1(C(C)=O)CC[C@H]2[C@@H]3C[C@H](C)C4=CC(=O)CC[C@]4(C)[C@H]3CC[C@@]21C
inactive: outcome [1] | Potency [3] | activity change, negative = cytotoxicity [6] -6.64% | Potency [7] | outcome [9] | Potency [10] | outcome [11] | Potency [12] | outcome [13] | Potency [14] | Potency [15]
active: activity change, negative = cytotoxicity [17] -134% | Potency [4] 50.1 µM

O=C(COc1ccc(Cl)cc1)N1CCN(Cc2ccc3c(c2)OCO3)CC1
inactive: outcome [1] | outcome [19]

CCN1CCC[C@H]1CNC(=O)c1c(OC)ccc(Br)c1OC
inactive: outcome [1] | outcome [19]

C[C@]12CC[C@@H]3c4ccc(O)cc4CC[C@H]3[C@@H]1CC[C@@H]2O
inactive: outcome [1] | Potency [2] | Potency [3] | activity change, negative = cytotoxicity [6] -23.1% | Potency [7] | Potency [8] | outcome [9] | Potency [10] | outcome [11] | Potency [12] | outcome [13] | Potency [14] | Potency [15]

Cc1cc(=O)n(-c2ccccc2)n1C
inactive: outcome [1] | outcome [19]

O=c1ccc2ccccc2o1
inactive: outcome [1] | Potency [2] | Potency [17] | Potency [3] | Potency [4] | Potency [18] | activity change, negative = cytotoxicity [5] -6.1% | activity change, negative = cytotoxicity [6] 4.05% | Potency [7] | Potency [8] | outcome [9] | Potency [10] | outcome [11] | Potency [12] | outcome [13] | Potency [14] | Potency [15]

C[C@@H]1CN(CCCn2c3ccccc3c3ccccc32)C[C@H](C)N1
inactive: outcome [1]

C1CCc2nnnn2CC1
inactive: outcome [1] | outcome [19]

CC(=O)Oc1ccc(C(c2ccc(OC(C)=O)cc2)c2ccccn2)cc1
inactive: outcome [1] | Potency [2] | Potency [17] | Potency [3] | Potency [4] | Potency [18] | activity change, negative = cytotoxicity [5] -2.53% | activity change, negative = cytotoxicity [6] -3.78% | Potency [7] | Potency [8] | outcome [9] | Potency [10] | outcome [11] | Potency [12] | outcome [13] | Potency [14] | Potency [15]

CC(O)C(=O)O (configuration not stated)
inactive: outcome [1] | Potency [2] | Potency [17] | Potency [3] | Potency [4] | Potency [18] | activity change, negative = cytotoxicity [5] -2.48% | activity change, negative = cytotoxicity [6] -3.83% | Potency [7] | Potency [8] | outcome [9] | Potency [10] | outcome [11] | Potency [12] | outcome [13] | Potency [14] | Potency [15]

CN1[C@@H]2CC[C@H]1CC(OC(=O)c1c[nH]c3ccccc13)C2 (some centres not stated)
inactive: outcome [1] | outcome [19]

CC(C)(C)CC(C)(C)c1ccc(OCCOCC[N+](C)(C)Cc2ccccc2)cc1
inactive: outcome [1] | Potency [4] | Potency [10]
active: Potency [2] 5.01 µM | activity change, negative = cytotoxicity [17] -129% | Potency [3] 50.1 µM | activity change, negative = cytotoxicity [5] -90% | activity change, negative = cytotoxicity [6] -104% | Potency [7] 50.1 µM | Potency [12] 31.6 µM

Oc1c(Cl)cc(Cl)cc1Sc1cc(Cl)cc(Cl)c1O
active: Potency [2] 31.6 µM | Potency [3] 20 µM | Potency [4] 31.6 µM
inactive: Potency [16] > 20.6 µM | outcome [1] | activity change, negative = cytotoxicity [6] -28.4% | Potency [7] | outcome [9] | Potency [10] | outcome [11] | Potency [12] | outcome [13] | Potency [14] | Potency [15]
